This is an account of results in PubChem BioAssay (NCI).

The structures appear in SMILES notation. About 83,000 compounds went through this panel and 20% of them were active in at least one assay; those are over-represented in the sample as a whole.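 Cell lines were cultured in 96-well plates, exposed to a single compound concentration, and assessed for percent growth 48 hours later.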 Unmarked numbers belong to inactive results. Active and inactive are the calls of the source.

The subject of this experiment is NCI-H460 lung. Briefly: NCI-60 one-dose screen, 48 h (100 = growth as untreated, 0 = no growth, -100 = all killed). Particulars: 10 µM unless noted. The protocol:
Growth inhibition of the NCI-H460 human Non-Small Cell Lung tumor cell line is measured as a screen for anti-cancer activity. Cells are grown in 96 well plates and exposed to the test compound for 48 hours. Compounds are tested at a single concentration, which is 10^-5 M for most compounds. The reported endpoint is percent growth (GI% or GIPRCNT), where numbers from 0 - 100% represent growth inhibition, and numbers from -100% - 0 represent cell death. For example, a value of 40 represents 60% growth inhibition. A value of 0 means no net growth occurred over the course of the experiment. A value of -40 indicates 40% of cells at the beginning of the experiment died by the end of the experiment. A value of -100 means all cells are dead at the end of the experiment.
NCI-60 Human Tumor Cell Lines Screen was performed using the standard one-dose NCI protocol, which is described in more detail at https://dtp.cancer.gov/discovery_development/nci-60/default.htm.
Compounds with GIPRCNT values below 10 were considered active. Activity score was based on GIPRCNT using the following formula: […]
Score is 0 for GIPRCNT values of 100 or above, 50 for GIPRCNT values of 0, and 100 for GIPRCNT values of -100.
Take `Cc1nc(Sc2nc3ccc([N+](=O)[O-])cc3s2)sc1C`: the growth was 11.7%.

`Cc1ccc2c(c1)sc(-c1ccc(N(C)C)cc1)[n+]2C`: the growth is -25.7% (active). The figure for `CC(=O)Nc1ccc(C(=O)CCl)cc1` is 80.9%; for `CCCCCCCCCCCC[n+]1ccc2ccccc2c1` it is -13.5% (active); for `COc1cc(-c2ccc(-[n+]3nc(-c4ccc([N+](=O)[O-])cc4)nn3-c3ccc([N+](=O)[O-])cc3)c(OC)c2)ccc1-[n+]1nc(-c2ccc([N+](=O)[O-])cc2)nn1-c1ccc([N+](=O)[O-])cc1` it is 3.02% (active). With `C/C=C/c1cc2c(c(=O)o1)C(=O)[C@@H](O)[C@H](C)O2`, the growth was 81.6%. On to `Clc1ccccc1C(c1ccccc1)(c1ccccc1)n1ccnc1`, for which the growth was 51.4%. As for `Cc1cc2cccnc2c2ncccc12`, the growth was 0.789% (active).

Take `O=C1C=Cc2ccccc2/C1=C/c1nc(-c2ccccc2)oc1O`: the growth was 98.5%. For `CN1CSC(=S)N(Cc2ccccc2)C1`, the growth is 108%. Consider `CN1CCC(CN2c3ccccc3Sc3ccccc32)C1` (stereo not given), for which the growth was 101%. Consider `CCOC(=O)C1(C)CCCC1N` (stereo not given), for which the growth was 109%.

`COC(=O)c1cc([N+](=O)[O-])cc([N+](=O)[O-])c1Cl`: the growth was 102%. On to `O=C(c1ccccc1)N(CCCl)C(=O)N(CCCl)C(=O)c1ccccc1`, for which the growth is 108%.

For the compound `O=C1Nc2ccc(Br)cc2C1=O`, the growth is 102%. The figure for `COc1ccc(C(OCC2OC(n3ccc(NC(=O)c4ccccc4)nc3=O)C(O)C2O)(c2ccccc2)c2ccccc2)cc1` (stereo not given) is 15.5%; for `CCCCCCCCCCCC(=O)OC(C)C(=O)NCCCC` (stereo not given) it is 105%; for `Cc1onc(-c2ccccc2)c1C(=O)N/N=C/c1cc(Cl)cc(Cl)c1O` it is 22.7%. The result for `S=C=Nc1ccc(N2CCOCC2)cc1` reads 99.8%; that for `CN1CCC(c2ccccc2)(c2ccccc2)C(=O)C1`, 98%; that for `CCOC(=O)C1=C(C(=O)c2ccccc2)C(c2cccc([N+](=O)[O-])c2)C(C(=O)c2ccccc2)=C(C(=O)OCC)N1`, 98.8%. The result for `Cc1ccccc1N=C(N)Nc1ccccc1C` (tested in a mixture with another compound) reads 76.1%. As to `O=C(OC12CC3CC(CC(C3)C1)C2)c1ccc(NCc2cc(O)ccc2O)cc1`, the growth is 3.32% (active).

Turning to `CCOC(=O)/C(=C\c1ccc2ccccc2c1)P(=O)(OCC)OCC`, the growth was 20%. The figure for `O=C(Cc1nc2cc(Cl)c(Cl)cc2nc1CC(=O)c1cccnc1)c1cccnc1` is 82.6%; for `O=C1/C(=C/c2ccccc2)CCC/C1=C\c1ccccc1` it is 103%.

On to `CCCCCCN(CCCCCC)CCCNc1nccc2ccccc12`, for which the growth was 3.2% (active).

On to `CCCCCC/C=C1\CCC(CN2CCCC2)C1=O` (stereo not given), for which the growth is 102%. The result for `COC(=O)c1nc(=S)[nH]c(C(=O)OC)c1C(=O)c1ccc(Cl)c(Cl)c1` reads 111%. The figure for `C(=N\Nc1ccc2ccccc2n1)/c1ccccn1` is 3.31% (active). The figure for `CCc1oc2ccccc2c1C(=O)c1cc(Br)c(O)c(Br)c1` is 86.9%; for `CN=C(N)N/N=C(\C)c1ccc2c(c1)Cc1ccccc1-2` it is -97.9% (active). `NCCCN(CCCN)CCCNCc1c2ccccc2c(CNCCCN(CCCN)CCCN)c2ccccc12`: the growth was 93.9%. The figure for `O=C(NOC(=O)c1ccccc1)c1ccccc1` is 97.9%; for `CN(C)CC(C)(CN(C)C)C(=O)/C=C/c1c(Cl)cccc1Cl` it is 57.9%; for `O=C(Nc1ccc(Cl)c(Cl)c1)OCc1ccco1` it is 26.4%.

For `N#CC(I)CS(=O)(=O)c1ccccc1` (stereo not given), the growth was 114%.

For `CC(/C=N/NC(N)=S)Cc1ccc(C(C)C)cc1` (stereo not given), the growth is 82.8%. Regarding `Fc1ccc(NCCS)cc1`, the growth is 102%. As to `O=C1C(=O)c2cc([N+](=O)[O-])ccc2-c2ccccc21`, the growth was 16.4%.
